Measured values reported in PubChem BioAssay (Tox21).
Records with an inconclusive call do not appear. Where a call stands in place of a potency, no number is given. Calls of active or inactive are those of the source. The call rests on the fitted dose curve; in most records, active means well fitted cell-killing curve with a large enough effect in the repeat runs; inconclusive means weak or mixed curves, or effect the other way; inactive means flat fitted curve, though single readings scatter.

assay: qHTS RealTime-Glo MT Cell Viability Assay in HEK293 cells - 24 hour (AID 1224886); conditions: RealTime-Glo luminescence; series mostly up to 76.8 µM; further: nearly all actives have a fitted effect of over 50% in size
Description: National Center for Advancing Translational Sciences [NCATS]
NIH Chemical Genomics Center [NCGC]
U.S. Environmental Protection Agency [EPA]
National Institutes of Environmental Health Sciences [NIEHS]
National Toxicology Program [NTP]
U.S. Food and Drug Administration [FDA]
Measure of cell viability is critical in the cell-base assay. Analysis of cell viability is necessary for the characterization of cell responses to cytotoxic drugs and environmental stress. A RealTime-Glo MT Cell Viability Assay to monitor cell viability in real time of continues cell culture during 40 hours of compound treatment was used to screen Tox21 10K library compounds in Hek293 cells. The RealTime-Glo MT Cell Viability Assay is a nonlytic, homogeneous, bioluminescent method to measure cell viability in real time using a simple, plate-based method. The assay involves adding NanoLuc luciferase and a cell-permeant prosubstrate to cells in culture. Viable cells reduce the proprietary prosubstrate to generate a substrate for NanoLuc luciferase. This substrate diffuses from cells into the surrounding culture medium, where it is rapidly used by the NanoLuc Enzyme to produce a luminescent signal. The signal correlates with the number of viable cells, making the assay well suited for cytotoxicity studies.
Tox21 Assay Protocol Summary:
The mixture of Hek293 cell suspension and reagents were dispensed at 600cells/6 ul/well in 1536-well tissue culture treated black solid bottom plates using a Multidrop dispenser. After the assay plates were incubated at a 37 C/5% CO2 incubator for 5 hours, 23 nL of compounds dissolved in DMSO, positive and negative controls was transferred to the assay plate by a pintool work station. The plates were incubated at 37 C for 40 hours. The luminescence intensity were measured at 0h, 8h, 16h, 24h, 32h and 40h time points using ViewLux plate reader during compound treatment.
Potency means the concentration at half of the fitted maximal effect.

| SMILES | Potency |
| --- | --- |
| CCCCCCCCCCCCN1CCOCC1 | inactive |
| CC(C)Oc1ccccc1O | inactive |
| Nc1ncnc2c1ncn2[C@@H]1O[C@H](CO)[C@@H](O)[C@H]1O | inactive |
| CCCCCCCCC(=O)OCC(C)OC(=O)CCCCCCCC (stereo not given) | inactive |
| C[C@H](N)C(=O)N[C@@H](C)C(=O)NC1[C@H]2CN(c3nc4c(cc3F)c(=O)c(C(=O)O)cn4-c3ccc(F)cc3F)C[C@@H]12 (stereo not given in full) | inactive |
| Oc1ccc(CCNCCCCCCNCCc2ccccc2)cc1O | 23.9 µM (active) |
| SCCOCCOCCS | inactive |
| CCC1=C(C)CN(C(=O)NCCc2ccc(S(=O)(=O)NC(=O)NC3CCC(C)CC3)cc2)C1=O (stereo not given) | inactive |
| O=C(Cl)c1cc(Cl)cc(Cl)c1 | inactive |
| CCC(=O)O[C@]1(C(=O)COC)[C@@H](C)C[C@H]2[C@@H]3CCC4=CC(=O)C=C[C@]4(C)C3(F)[C@@H](O)C[C@@]21C (stereo not given in full) | inactive |
| CCc1ccc(C(=O)C(C)CN2CCCCC2)cc1 (stereo not given) | inactive |
| O=Cc1ccc([N+](=O)[O-])cc1 | inactive |
| O=C1C=CCCC1 | inactive |
| Clc1cc(Cl)c2c(c1)N=C1CCCCCN1C2 | 19 µM (active) |
| CCOc1ccc(NC(C)=O)cc1N | inactive |
| O=[N+]([O-])c1ccccc1CCO | inactive |
| O=C(C1CCCCC1)N1CC(=O)N2CCCc3ccccc3C2C1 (stereo not given) | inactive |
| CC(COc1ccccc1)NC(C)C(O)c1ccc(O)cc1 (stereo not given) | inactive |
| C[C@@H](O)[C@H]1C(=O)N2C(C(=O)O)=C(S[C@@H]3CN[C@H](CNS(N)(=O)=O)C3)[C@H](C)[C@H]12 | inactive |
| O=C(c1ccco1)N1CCNCC1 | inactive |

| SMILES | Potency |
| --- | --- |
| Cc1cc(C)n(CO)n1 | inactive |
| CC(C)(C(=O)O)c1ccc(C(O)CCCN2CCC(C(O)(c3ccccc3)c3ccccc3)CC2)cc1 (stereo not given) | inactive |
| CC(C)=CCC/C(C)=C/C=N/O | inactive |
| Cc1c(-c2cccnc2)c2ccccc2n1CCCCC(=O)O | inactive |
| CCc1cnc(C(=O)O)c(C(=O)O)c1 | inactive |
| CC(C)=CCCC(C)C=O (stereo not given) | inactive |
| CCCC1CCCC(=O)O1 (stereo not given) | inactive |
| CC(=O)c1cccnc1 | inactive |
| CC(O)C(C)O (stereo not given) | inactive |
| NC(=O)c1ccccc1C(N)=O | 34.8 µM (active) |
| CNc1ccccc1 | inactive |
| O=[N+]([O-])c1cccc(I)c1 | inactive |
| O=C(O)CCc1nc2ccccc2[nH]1 | inactive |
| C=CC(C)(O)CC/C=C(/C)CCC=C(C)C (stereo not given) | inactive |
| CCCCCCCCNC | inactive |
| Cc1ccc(Cl)c(OCC(O)CNC(C)(C)C)c1 (stereo not given) | inactive |
| Nc1ccc(F)cc1F | inactive |
| CCCC1CCOC(C)S1 (stereo not given) | inactive |
| CC(=O)Nc1cccc(N)c1 | inactive |
| Nc1cccc2c(=O)[nH][nH]c(=O)c12 | inactive |
